This note sets out measurements from PubChem BioAssay (EPA / NIEHS).

Results filed as inconclusive are left out. Active and inactive are the calls of the source. The calls were made as follows, unless noted: active = hit-call score of the fitted dose curve at least 0.9, where 1 is the maximum; inactive = score below 0.9.

For assay [1], the target named is Paired box protein Pax-6 (Homo sapiens) (UniProt P26367). As to the kind of experiment: ATG_Pax6_CIS: Attagene CIS-FACTORIAL HepG2 Assay for human Paired Box 6 (PAX6) (AID 2282956). Conditions: HepG2 CIS-FACTORIAL PAX6 reporter transcription, RNA readout; actives raise or lower the signal. The procedure, abridged:
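DMSO-referenced bidirectional fits of reporter mRNA fluorescence; HepG2 with transient cis-promoter MRTUs, 24 h post-dose, RT-PCR plus capillary electrophoresis detection.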

The nature of assay [2]: ATG_PXRE_CIS: Attagene CIS-FACTORIAL HepG2 Assay for human Pregnane X Receptor Element (PXRE) (AID 2282957). Conditions: HepG2 Attagene CIS-FACTORIAL PXRE reporter, mRNA; actives raise or lower the signal. The method, boiled down: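 Fluorescent capillary electrophoresis of amplified reporter cDNA gave the signal, collected 24 h after dosing HepG2 cells that held transfected cis-element reporter constructs.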

A short description of assay [3]: ATG_PPRE_CIS: Attagene CIS-FACTORIAL HepG2 Assay for human Peroxisome Proliferator-activated Response Element (PPRE) (AID 2282958). As to conditions: HepG2 PPRE cis-element reporter, Attagene transcription factor profiling; actives raise or lower the signal. The method, boiled down:
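After human HepG2 hepatoma cells were transiently transfected with cis-promoter reporter constructs, they were exposed to test chemicals for 24 hours. Reporter RNA was then reverse-transcribed, PCR-amplified, FAM-labeled, HpaI-digested and quantified by capillary electrophoresis.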

A short description of assay [4]: ATG_RORE_CIS: Attagene CIS-FACTORIAL HepG2 Assay for human RAR-related Orphan Receptor Element (RORE) (AID 2282959). As to conditions: HepG2 Attagene cis-factorial RORE reporter, mRNA; actives raise or lower the signal. The procedure, abridged:
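Measured here: transcript induction of a cis-regulated reporter in HepG2 cells transiently transfected via FuGene 6. After 24 h, RNA was processed by RT-PCR and fluorescent capillary electrophoresis; DMSO defined baseline activity.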

Assay [5] in a line: ATG_Sox_CIS: Attagene CIS-FACTORIAL HepG2 Assay for human SRY-box transcription factor (SOX) (AID 2282960). As to conditions: HepG2 Attagene cis-factorial SOX reporter, mRNA; actives raise or lower the signal. The method, boiled down:
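Using transiently transfected HepG2 cells, reporter transcription driven by cis elements was assessed 24 h after dosing. Signal was fluorescence of capillary-separated RT-PCR products, with DMSO defining baseline activity.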

For assay [6], the target named is Transcription factor Sp1 (Homo sapiens) (UniProt P08047). As to the kind of experiment: ATG_Sp1_CIS: Attagene CIS-FACTORIAL HepG2 Assay for human Specificity Protein 1 (Sp1) (AID 2282961). Conditions: HepG2 Sp1 cis-reporter transcription, actives raise or lower the signal. The method, boiled down:
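After transient transfection of HepG2 cells with cis-promoter reporter units and 24 h chemical treatment, reporter transcripts were quantified by RT-PCR and capillary electrophoresis fluorescence. Gain- and loss-of-signal fitted against DMSO.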

Assay [7] can be described thus: ATG_TCF_b_cat_CIS: Attagene CIS-FACTORIAL HepG2 Assay for human T-Cell-Factor with beta-catenin (TCF/b-cat) (AID 2282965). Conditions: HepG2 TCF/beta-catenin cis-reporter transcription, actives raise or lower the signal. The procedure, abridged:
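In this cis-format system, transfected HepG2 cells report endogenous transcription factor activity. Readout after 24 h exposure is reporter transcript abundance from RT-PCR and capillary electrophoresis, analysed for gain or loss of signal versus DMSO.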

A short description of assay [8]: ATG_TAL_CIS: Attagene CIS-FACTORIAL HepG2 Assay for human TAL Basal Promoter (AID 2282966).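 Also: background control endpoint measuring basal TAL promoter reporter mRNA not a specific factor.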 As to conditions: HepG2 Attagene cis-factorial TAL promoter reporter; actives raise or lower the signal. The method, boiled down: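 Transiently transfected HepG2 (cis-regulated reporter units), 24 h treatment, mRNA read by fluorescent CE after RT-PCR; bidirectional fit, DMSO baseline.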

For assay [9], the target named is Nuclear receptor subfamily 1 group I member 3 (Homo sapiens) (UniProt Q14994). Description: ATG_CAR_TRANS: Attagene TRANS-FACTORIAL HepG2 Assay for human Constitutive Androstane Receptor (CAR) (AID 2282969; active = hit-call score of the fitted dose curve at least 0.9, where 1 is the maximum;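 also: activators raise reporter mRNA above DMSO so AC50 marks induction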). Conditions: HepG2 Attagene TRANS-FACTORIAL CAR reporter. The method, boiled down:
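Steps: transient transfection of HepG2 with multiple GAL4-UAS reporter units; 24 h compound incubation; RNA isolation, RT-PCR, 6-FAM primer extension, HpaI digest; capillary electrophoresis. Gain-of-signal relative to DMSO negative control.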

Assay [10] concerns the target Estrogen receptor (Homo sapiens) (UniProt P03372). Description: ATG_ERa_TRANS: Attagene TRANS-FACTORIAL HepG2 Assay for human Estrogen Receptor alpha (ERa) (AID 2282970; active = hit-call score of the fitted dose curve at least 0.9, where 1 is the maximum). Conditions: HepG2 Attagene TRANS ERa GAL4 reporter, mRNA. The procedure, abridged:
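One of 30 multiplexed endpoints from a HepG2 TRANS system, this one reports ERa-Gal4-driven reporter mRNA. Transcripts were quantified 24 hours post-dosing by fluorescent RT-PCR and capillary electrophoresis, with activity scored as induction over DMSO.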

The target of assay [11] is X-box-binding protein 1 (Homo sapiens) (UniProt P17861). Description: ATG_Xbp1_CIS: Attagene CIS-FACTORIAL HepG2 Assay for human X-box Binding Protein 1 (XBP1) (AID 2282972). As to conditions: HepG2 XBP1 cis-element reporter, Attagene multiplex; actives raise or lower the signal. The method, boiled down:
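Changes in reporter transcript abundance, read by RT-PCR and capillary electrophoresis, reflect endogenous transcription factor activity. Transfected HepG2 cells received compound for 24 hours; DMSO defined baseline for bidirectional analysis.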

Assay [12] in a line: ATG_M_19_TRANS: Attagene TRANS-FACTORIAL HepG2 Assay for M19 Transcription Factor (Internal Marker) (AID 2282974; active = hit-call score of the fitted dose curve at least 0.9, where 1 is the maximum). As to conditions: HepG2 Attagene TRANS-FACTORIAL M19 internal marker reporter. The procedure, abridged: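 Gain-of-signal in reporter mRNA, relative to DMSO, was scored from capillary electrophoresis fluorescence. HepG2 cells carried transiently transfected multiple reporter transcription units and were incubated with test chemicals for 24 h.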

A short description of assay [13]: ATG_GAL4_TRANS: Attagene TRANS-FACTORIAL HepG2 Assay for GAL4 (Internal Marker) (AID 2282976; active = hit-call score of the fitted dose curve at least 0.9, where 1 is the maximum). As to conditions: HepG2 Attagene TRANS GAL4 internal marker reporter. The procedure, abridged:
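HepG2 cells transiently transfected with multiplexed GAL4-UAS reporter constructs were dosed for 24 h. Reporter mRNA was measured by RT-PCR, 6-FAM primer extension, HpaI digestion and capillary electrophoresis, and gain of signal was fitted relative to DMSO.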

Assay [14] deals with Signal transducer and activator of transcription 3 (Homo sapiens) (UniProt P40763). Description: ATG_STAT3_CIS: Attagene CIS-FACTORIAL HepG2 Assay for human Signal Transducer and Activator of Transcription 3 (STAT3) (AID 2282963). As to conditions: HepG2, Attagene cis-factorial STAT3 reporter transcription; actives raise or lower the signal. The procedure, abridged:
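Uses human liver HepG2 transiently carrying cis-regulated reporter transcription units. Following 24 h dosing, reporter mRNA induction was detected by RT-PCR and capillary electrophoresis, analysed bidirectionally versus DMSO.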

Assay [15] is described as follows: ATG_TA_CIS: Attagene CIS-FACTORIAL HepG2 Assay for human TA Basal Promoter (AID 2282964). As to conditions: HepG2 Attagene CIS-factorial TA basal promoter reporter; actives raise or lower the signal. The procedure, abridged:
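Background-control readout: TA basal promoter reporter mRNA, fitted in both directions relative to DMSO. Measured by RT-PCR and capillary electrophoresis 24 hours after treating HepG2 human liver cells transiently carrying multiplexed cis-regulated reporter constructs.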

A short description of assay [16]: ATG_TGFb_CIS: Attagene CIS-FACTORIAL HepG2 Assay for human Transforming Growth Factor (TGF) (AID 2282967). Conditions: HepG2 Attagene CIS TGFb reporter, mRNA transcription; actives raise or lower the signal. The method, boiled down: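 Endogenous TGFB1-linked transcription factor activity read as reporter mRNA via RT-PCR and capillary electrophoresis, 24 h after dosing transiently transfected HepG2 cells. Gain or loss of signal fitted relative to DMSO.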

Assay [17] in a line: ATG_VDRE_CIS: Attagene CIS-FACTORIAL HepG2 Assay for human Vitamin D Receptor Element (VDRE) (AID 2282968). As to conditions: HepG2 VDRE cis-reporter transcription, actives raise or lower the signal. The method, boiled down:
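Transfected HepG2 reporter cells, chemical treatment 24 h. RNA isolated, cDNA amplified with reporter-specific primers, products analysed by capillary electrophoresis. Endpoint fitted in both directions versus DMSO.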

A short description of assay [18]: ATG_SREBP_CIS: Attagene CIS-FACTORIAL HepG2 Assay for human Sterol Regulatory Element Binding (SREBP) (AID 2282962). Conditions: HepG2 Attagene cis-factorial SREBP reporter, mRNA; actives raise or lower the signal. The method, boiled down: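 In this cis-format assay, HepG2 liver cells express reporters controlled by promoter elements responsive to native transcription factors. Exposure lasts 24 h; reporter mRNA fluorescence from capillary electrophoresis gives the signal, fitted bidirectionally against DMSO.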

Assay [19] addresses Estrogen-related receptor gamma (Homo sapiens) (UniProt P62508). As to the kind of experiment: ATG_ERRg_TRANS: Attagene TRANS-FACTORIAL HepG2 Assay for human Estrogen-Related Receptor gamma (ERRg) (AID 2282977; active = hit-call score of the fitted dose curve at least 0.9, where 1 is the maximum;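 also: hits increase reporter signal over DMSO so potencies reflect activators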). Conditions: HepG2 Attagene TRANS reporter, ERRg transactivation. The procedure, abridged: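 Readout: fluorescent reporter-mRNA fragments resolved by capillary electrophoresis after RT-PCR and HpaI cut. Cells: transiently transfected HepG2 carrying GAL4-UAS reporters driven by exogenous NR-Gal4 chimeras, dosed 24 h. Activity fitted upward relative to DMSO baseline.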

Chain of Transcription factor Sp1 (Homo sapiens) (P08047 whole entry, looked up): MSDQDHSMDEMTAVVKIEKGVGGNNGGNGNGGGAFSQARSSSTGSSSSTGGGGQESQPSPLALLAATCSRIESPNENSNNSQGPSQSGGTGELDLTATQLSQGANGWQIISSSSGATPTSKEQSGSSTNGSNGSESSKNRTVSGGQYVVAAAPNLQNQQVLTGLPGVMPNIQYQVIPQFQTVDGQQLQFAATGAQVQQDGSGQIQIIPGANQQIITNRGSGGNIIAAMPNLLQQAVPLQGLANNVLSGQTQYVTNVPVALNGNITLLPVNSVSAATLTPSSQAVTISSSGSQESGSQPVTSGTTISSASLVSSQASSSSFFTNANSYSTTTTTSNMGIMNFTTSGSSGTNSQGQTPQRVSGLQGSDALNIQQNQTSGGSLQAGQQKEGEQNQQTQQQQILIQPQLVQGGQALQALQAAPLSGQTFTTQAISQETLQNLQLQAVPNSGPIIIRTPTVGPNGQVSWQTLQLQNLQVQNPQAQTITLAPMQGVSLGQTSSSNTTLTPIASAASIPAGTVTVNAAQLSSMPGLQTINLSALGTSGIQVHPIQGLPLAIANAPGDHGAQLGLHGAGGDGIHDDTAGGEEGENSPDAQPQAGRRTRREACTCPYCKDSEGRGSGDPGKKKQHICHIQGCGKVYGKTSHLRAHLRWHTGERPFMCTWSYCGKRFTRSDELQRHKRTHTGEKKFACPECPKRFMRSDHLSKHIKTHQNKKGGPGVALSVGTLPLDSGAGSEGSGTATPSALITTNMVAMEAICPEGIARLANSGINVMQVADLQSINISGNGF
Chain of X-box-binding protein 1 (Homo sapiens) (P17861 whole entry, looked up): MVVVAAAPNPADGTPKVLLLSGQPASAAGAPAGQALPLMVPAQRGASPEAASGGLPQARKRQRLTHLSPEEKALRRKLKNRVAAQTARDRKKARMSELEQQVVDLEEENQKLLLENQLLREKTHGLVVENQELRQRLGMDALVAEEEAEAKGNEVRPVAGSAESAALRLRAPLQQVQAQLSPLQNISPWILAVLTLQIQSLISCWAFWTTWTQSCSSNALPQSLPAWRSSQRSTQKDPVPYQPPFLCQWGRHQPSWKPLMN
Chain of Paired box protein Pax-6 (Homo sapiens) (P26367 whole entry, looked up): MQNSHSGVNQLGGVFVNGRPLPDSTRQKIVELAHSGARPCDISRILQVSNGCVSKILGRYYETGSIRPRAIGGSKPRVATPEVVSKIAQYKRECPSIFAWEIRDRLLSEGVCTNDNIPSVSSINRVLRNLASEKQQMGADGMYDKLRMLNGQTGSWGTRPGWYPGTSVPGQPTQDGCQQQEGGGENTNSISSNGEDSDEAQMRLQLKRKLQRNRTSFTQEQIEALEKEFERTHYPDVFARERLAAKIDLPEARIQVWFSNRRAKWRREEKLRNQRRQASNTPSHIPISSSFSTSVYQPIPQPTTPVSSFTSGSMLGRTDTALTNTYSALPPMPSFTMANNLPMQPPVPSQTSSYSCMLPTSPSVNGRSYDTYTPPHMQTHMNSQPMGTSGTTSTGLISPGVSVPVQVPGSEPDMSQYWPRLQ
Chain of Estrogen receptor (Homo sapiens) (P03372 whole entry, looked up, the tested form may be a part): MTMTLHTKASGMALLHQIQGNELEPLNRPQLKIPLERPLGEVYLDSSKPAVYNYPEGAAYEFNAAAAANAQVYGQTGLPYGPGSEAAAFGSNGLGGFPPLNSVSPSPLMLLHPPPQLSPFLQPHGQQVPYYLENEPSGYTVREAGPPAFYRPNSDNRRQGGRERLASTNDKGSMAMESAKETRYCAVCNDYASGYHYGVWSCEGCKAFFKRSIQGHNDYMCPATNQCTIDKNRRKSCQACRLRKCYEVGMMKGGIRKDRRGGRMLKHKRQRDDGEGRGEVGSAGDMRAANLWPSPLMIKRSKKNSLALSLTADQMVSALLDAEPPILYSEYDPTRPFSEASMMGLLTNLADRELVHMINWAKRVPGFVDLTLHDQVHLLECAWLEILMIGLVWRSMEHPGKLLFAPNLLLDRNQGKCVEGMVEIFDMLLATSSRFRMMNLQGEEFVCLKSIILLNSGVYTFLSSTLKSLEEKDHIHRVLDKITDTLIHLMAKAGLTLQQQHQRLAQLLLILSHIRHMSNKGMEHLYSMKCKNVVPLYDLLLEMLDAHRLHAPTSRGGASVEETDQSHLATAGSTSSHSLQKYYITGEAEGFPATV
Chain of Nuclear receptor subfamily 1 group I member 3 (Homo sapiens) (Q14994 whole entry, looked up, the tested form may be a part): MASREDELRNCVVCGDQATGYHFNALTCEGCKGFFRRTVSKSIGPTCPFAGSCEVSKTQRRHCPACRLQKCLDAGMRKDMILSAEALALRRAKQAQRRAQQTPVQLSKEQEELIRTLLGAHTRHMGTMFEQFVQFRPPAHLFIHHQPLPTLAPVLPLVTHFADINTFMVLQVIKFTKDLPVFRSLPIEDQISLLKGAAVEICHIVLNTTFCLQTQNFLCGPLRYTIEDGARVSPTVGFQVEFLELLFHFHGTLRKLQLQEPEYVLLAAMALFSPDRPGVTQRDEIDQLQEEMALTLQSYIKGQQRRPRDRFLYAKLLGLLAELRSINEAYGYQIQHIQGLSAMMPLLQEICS
Chain of Signal transducer and activator of transcription 3 (Homo sapiens) (P40763 whole entry, looked up): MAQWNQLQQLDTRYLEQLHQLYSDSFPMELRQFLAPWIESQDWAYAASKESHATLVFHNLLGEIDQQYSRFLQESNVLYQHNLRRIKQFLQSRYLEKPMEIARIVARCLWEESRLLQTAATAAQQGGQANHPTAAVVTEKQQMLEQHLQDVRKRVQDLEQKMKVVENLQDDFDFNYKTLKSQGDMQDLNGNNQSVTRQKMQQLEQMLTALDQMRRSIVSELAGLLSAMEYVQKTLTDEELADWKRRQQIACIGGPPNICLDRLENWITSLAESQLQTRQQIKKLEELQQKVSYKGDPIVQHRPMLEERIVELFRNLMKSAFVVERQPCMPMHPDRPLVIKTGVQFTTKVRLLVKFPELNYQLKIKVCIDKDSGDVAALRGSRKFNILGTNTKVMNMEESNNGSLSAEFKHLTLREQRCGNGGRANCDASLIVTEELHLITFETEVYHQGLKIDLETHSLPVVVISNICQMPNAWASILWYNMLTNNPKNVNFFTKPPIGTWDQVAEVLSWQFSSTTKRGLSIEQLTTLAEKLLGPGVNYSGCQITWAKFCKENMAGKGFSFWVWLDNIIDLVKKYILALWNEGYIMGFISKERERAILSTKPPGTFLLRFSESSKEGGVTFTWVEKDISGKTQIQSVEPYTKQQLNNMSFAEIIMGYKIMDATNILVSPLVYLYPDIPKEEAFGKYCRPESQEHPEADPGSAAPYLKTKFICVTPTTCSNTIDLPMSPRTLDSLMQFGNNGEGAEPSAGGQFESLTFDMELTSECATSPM
Chain of Estrogen-related receptor gamma (Homo sapiens) (P62508 whole entry, looked up, the tested form may be a part): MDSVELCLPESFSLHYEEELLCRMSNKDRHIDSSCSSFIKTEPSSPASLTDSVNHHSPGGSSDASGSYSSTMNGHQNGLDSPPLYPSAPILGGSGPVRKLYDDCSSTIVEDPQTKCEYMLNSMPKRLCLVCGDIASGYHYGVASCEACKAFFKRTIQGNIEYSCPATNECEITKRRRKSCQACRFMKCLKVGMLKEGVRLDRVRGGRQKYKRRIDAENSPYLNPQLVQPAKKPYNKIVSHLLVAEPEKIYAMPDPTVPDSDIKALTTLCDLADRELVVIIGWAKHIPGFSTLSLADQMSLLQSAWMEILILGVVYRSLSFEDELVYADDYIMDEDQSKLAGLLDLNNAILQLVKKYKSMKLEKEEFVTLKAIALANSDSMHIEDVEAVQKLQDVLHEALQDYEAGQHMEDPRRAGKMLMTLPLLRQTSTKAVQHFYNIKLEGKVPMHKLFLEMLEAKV

On to `O=C(c1ccc(O)cc1)c1ccc(O)cc1O`, for which the call in assay [1], in assay [4], in assay [5], in assay [6], in [7] and in assay [8] was inactive. Further, the result in assay [9], in assay [11], in assay [12] and in [13] was inactive. Also, the half-maximal activity concentration (AC50) is 35.8 µM (active) in assay [2], 100 µM (active) in assay [3] and 1.03 µM (active) in [10].

Consider `C=CC(=O)OCCOC1C2CCC1C1CC=CC12` (configuration not stated), for which the result in assay [1], in [2], in assay [3], in [4], in [5] and in assay [6] was inactive. Besides, the outcome in assay [14], in assay [15], in assay [7], in [8], in assay [16] and in [17] was inactive. Moreover, the call in assay [11], in [12] and in assay [13] was inactive.

For `CCc1c(C(=O)O)c(=O)cnn1-c1ccc(Cl)cc1`, the outcome in assay [1], in [3], in [4], in assay [5], in assay [6] and in assay [18] was inactive. Besides, the outcome in assay [15], in [7], in [8], in assay [16], in [17] and in assay [10] was inactive. Further, the result in assay [11], in assay [12], in assay [13] and in assay [19] was inactive. For the same molecule, the half-maximal activity concentration (AC50) in assay [2] is 52.3 µM (active).

`O=CN1CCCCC1`: the result in assay [1], in assay [2], in assay [3], in [4], in [5] and in assay [18] was inactive. Moreover, the result in assay [14], in assay [15], in assay [7], in assay [8], in [16] and in [17] was inactive. The molecule was called inactive in assay [9], in assay [10], in [11], in assay [12] and in [13].

As a reminder, the AC50 is the midpoint of the concentration-response curve, whichever way the signal moves.
